According to PubChem BioAssay AID651605 (National Center for Advancing Translational Sciences (NCATS), 2012):
Values joined by “and” are separate entries in the source; they are usually repeats but may differ in a detail not shown here. Identical values can stand only once. Records with an inconclusive call do not appear. Active and inactive are the calls of the source. Calls follow the shape of the dose curve; as a rule, active = well fitted inhibition curve with a large enough effect; inconclusive = small, poorly fitted or top-dose-only effect; inactive = flat fitted curve, though single readings scatter.

Biological target: Ubiquitin carboxyl-terminal hydrolase 1 (Homo sapiens) (UniProt O94782)
Assay: Inhibitors of USP1/UAF1: SAR in Primary Assay
Settings: Recombinant USP1/UAF1, Ub-Rhodamine cleavage fluorescence; series mostly up to 57.1 µM
Excerpt: Deubiquitinating enzymes (DUBs) are a class of enzymes that can cleave isopeptide bond formed between the C-terminal carboxylate of ubiquitin and a lysine side-chain amino group on the target protein. Among them, ubiquitin specific proteases (USPs) constitute the largest DUB family. Human USPs are emerging as promising targets for pharmacological intervention because of their connection to a number of human diseases, including prostate, colon and breast cancer (1, 2), pediatric acute lymphoblastic leukemia (3), and familial cylindromatosis (4). The advantage of inhibiting USPs lies in the potential specificity of therapeutic intervention that can lead to better efficacy and reduce nonspecific side effects. In a collaboration between the University of Delaware and the NIH Chemical Genomics Center, a high-throughput screen assay was developed to screen for USP1/UAF1 inhibitors (5). This assay was used to test the analogs that were synthesized based on SAR around the original hit. NIH Chemical Genomics Center [NCGC] NIH Molecular Libraries Probe Centers Network [MLPCN] MLPCN Grant: DA030552-01 Assay Submitter (PI): Zhihao Zhuang, University of Delaware 1. Priolo, C., et al. (2006) The isopeptidase USP2a protects human prostate cancer from apoptosis. Cancer Res 66, 8625-8632 2. Popov, N., et al. (2007) The ubiquitin-specific protease USP28 is required for MYC stability. Nat Cell Biol 9, 765-774 3. De Pitta, C., et al. (2005) A leukemia-enriched cDNA microarray platform identifies new transcripts with relevance to the biology of pediatric acute lymphoblastic leukemia. Haematologica 90, 890-898 4. Kovalenko, A., et al. (2003) The tumour suppressor CYLD negatively regulates NF-kappaB signalling by deubiquitination. Nature 424, 801-805 5. Chen, J., et al. (2011) Selective and cell-active inhibitors of the USP1/ UAF1 deubiquitinase complex reverse cisplatin resistance in non-small cell lung cancer cells. Chem Bio 18(11):1390-400.
3 microliters of reagents (buffer in columns 3 and 4 as negative control and 1nM USP1/UAF1 complex in columns 1, 2, and 5-48) are dispensed into Greiner black solid bottom 1536-well assay plates. Compounds are then transferred via Kalypsys pin tool equipped with 1536-pin array (10nl slotted pins, V&P Scientific, San Diego, CA). Following an incubation step of 15 min at room temperature, 1ul of Ub-Rho substrate (150nM final concentration) is added to initiate the reaction. The plates are immediately centrifuged at 1000 rpm for 15 seconds, and subsequently transferred to a ViewLux high-throughput CCD imager (PerkinElmer) wherein kinetic measurements of fluorescence are acquired using 480 nm excitation/540 nm emission filter set (6 reads every 60 seconds, see Table 1). All reagents are diluted in an assay buffer consisting of 50mM HEPES (pH 7.8), 0.5mM EDTA, 0.1 mg/ml BSA, 1mM TCEP, and 0.01% Tween-20.

Chain of Ubiquitin carboxyl-terminal hydrolase 1 (Homo sapiens) (O94782 whole entry, looked up): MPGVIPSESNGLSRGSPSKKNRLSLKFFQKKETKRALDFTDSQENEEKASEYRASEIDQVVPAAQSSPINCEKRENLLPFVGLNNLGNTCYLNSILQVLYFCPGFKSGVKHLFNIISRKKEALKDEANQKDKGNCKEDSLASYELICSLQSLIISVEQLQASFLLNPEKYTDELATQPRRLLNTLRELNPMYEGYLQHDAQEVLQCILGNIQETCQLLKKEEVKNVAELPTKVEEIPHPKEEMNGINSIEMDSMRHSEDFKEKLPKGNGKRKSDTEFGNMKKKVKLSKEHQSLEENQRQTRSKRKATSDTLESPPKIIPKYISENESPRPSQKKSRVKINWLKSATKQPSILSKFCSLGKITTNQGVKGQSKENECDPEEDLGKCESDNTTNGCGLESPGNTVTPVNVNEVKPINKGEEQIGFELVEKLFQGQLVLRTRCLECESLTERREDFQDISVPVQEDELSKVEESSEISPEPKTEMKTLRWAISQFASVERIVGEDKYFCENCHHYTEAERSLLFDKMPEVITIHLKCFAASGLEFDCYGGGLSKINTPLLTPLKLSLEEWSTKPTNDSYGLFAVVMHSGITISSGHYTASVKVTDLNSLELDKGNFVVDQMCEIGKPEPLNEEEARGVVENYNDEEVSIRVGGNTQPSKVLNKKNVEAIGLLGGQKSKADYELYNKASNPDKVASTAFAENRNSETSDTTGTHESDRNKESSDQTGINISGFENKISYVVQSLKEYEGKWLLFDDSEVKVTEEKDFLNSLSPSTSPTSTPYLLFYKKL

| Compound | Potency |
| --- | --- |
| FC(F)(F)c1ccccc1-c1nc(NCc2ccc(-c3cncnc3)cc2)c2ccccc2n1 | 1920 nM (active) |
| Cc1cnc(-c2ccccc2C(C)C)nc1NCc1ccc(-c2ccc(F)nc2)cc1 | 60.7 nM (active) |
| Cc1ccc(N2CCC(CNc3nc(-c4ccccc4C(C)C)ncc3C)CC2)cn1 | 171 nM (active) and 60.7 nM (active) |
| Cc1cnc(-c2ccccc2C(C)C)nc1NCC1CN(c2cccnc2)C1 | 6810 nM (active) |
| CC(Nc1nc(-c2ccccc2C(F)(F)F)nc2ccccc12)c1ccc(-c2ccccc2)cc1 (stereo unspecified) | 4820 nM (active) |
| Cc1cnc(-c2ccccc2C(C)C)nc1NCc1cccs1 | 215 nM (active) |
| Cc1cnc(-c2ccccc2N(C)C)nc1NCc1ccc(-c2cccnc2)cc1 | 429 nM (active) |
| Fc1cnc(-c2ccccc2C(F)F)nc1NCC1CCN(c2cnccn2)CC1 | 2410 nM (active) |
| Cc1cnc(-c2ccccc2C(C)(C)C)nc1NCc1ccc(-n2ccnn2)cc1 | 136 nM (active) |
| Cc1cnc(-c2ccccc2C(C)C)nc1NCC1CCN(c2cnccn2)CC1 | 121 nM (active) |
| Cc1cnc(-c2ccccc2C(C)C)nc1NCC1CCN(C2COC2)CC1 | 15200 nM (active) |
| N#Cc1ccc(-c2nc(NCc3ccc(-c4ccnc(C(F)(F)F)c4)cc3)c3ccccc3n2)cc1 | inactive |
| CC(C)c1ccccc1-c1ncc(F)c(NCc2ccc(-c3ccn[nH]3)cc2)n1 | 152 nM (active) |
| c1cncc(-c2ccc(CNc3nc(N4CCOCC4)nc4ccccc34)cc2)c1 | inactive |
| Cc1cnc(-c2ccccc2C(C)C)nc1N(C)Cc1ccc(-c2cccnc2)cc1 | 681 nM (active) |
| CC(C)c1ccccc1-c1ncc(F)c(NC2(c3ccc(-c4cccnc4)cc3)CC2)n1 | 38.3 nM (active) and 34.1 nM (active) |

| Compound | Potency |
| --- | --- |
| Cc1cnc(-c2ccccc2C(C)C)nc1NCc1ccc(-c2ccnc(C(F)(F)F)c2)cc1 | 383 nM (active) |
| Cc1cccc(CNc2nc(-c3ccccc3C(C)C)ncc2C)c1 | 136 nM (active) |
| c1ccc(-c2nc(NCc3ccc(-c4cccnc4)cc3)c3ccccc3n2)cc1 | 13600 nM (active) |
| CC(C)c1ccccc1-c1nc(NCc2ccc(-c3cccnc3)cc2)c2occc2n1 | 152 nM (active) |
| CC(C)(Sc1ccc(CCN(CCCCC2CCCCC2)C(=O)NC2CCCCC2)cc1)C(=O)O | 24100 nM (active) |
| Clc1ccccc1-c1nc(NCc2ccc(-c3cccnc3)cc2)c2ccccc2n1 | 857 nM (active) |
| Cc1cnc(-c2ccccc2C(C)O)nc1NCc1ccc(-c2cccnc2)cc1 (stereo unspecified) | 1360 nM (active) |
| Cc1ccccc1-c1nc(NCc2ccc(-c3cccnc3)cc2)c2ccccc2n1 | 482 nM (active) |
| Brc1ccccc1-c1nc(NCc2ccc(-c3cccnc3)cc2)c2ccccc2n1 | 961 nM (active) |
| FC(F)(F)c1ccc(-c2ccc(CNc3nc(-c4ccccc4C(F)(F)F)nc4ccccc34)cc2)cn1 | 4290 nM (active) |
| Cc1cnc(-c2ccccc2C(C)C)nc1NCc1ccc(C(N)=O)cc1 | 4290 nM (active) |
| Cc1nc(-c2ccccc2C(C)C)nc(NCc2ccc(-c3cccnc3)cc2)c1C | 136 nM (active) |
| Cc1ccc(-c2ccc(CNc3nc(-c4ccccc4C(C)C)nc4ccsc34)cc2)cn1 | 96.1 nM (active) |
| CC(C)c1ccccc1-c1ncc(F)c(NCC2CCN(c3cnccn3)C2)n1 (stereo unspecified) | 4290 nM (active) |
| FC(F)(F)c1ccccc1-c1nccc(NCc2ccc(-c3cccnc3)cc2)n1 | 541 nM (active) |
